Test results reported in PubChem BioAssay AID1159580 (chemical genetic matrix, 2015).
Hit rate of the full screen: of about 5,500 compounds, about 2,000 (36%) were called active. Not shown: some 18% with an inconclusive outcome. Rule as the data show it: active = normalized growth mostly below about 0.91 (no sharp cut-off); inconclusive = no clear call, values can overlap the other calls; inactive = mostly above about 0.92. The list shows a part of the results.

Assay: chemical genetic growth profiling, strain panel (AID 1159580);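 also: tested at 20 µM; growth read once vehicle control cultures reached saturation at 30 °C; 1 = growth at the plate median or of vehicle wells; lower values mean less growth of the strain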
Settings: growth OD

Measured: normalized growth

NC(N)=NS(=O)(=O)c1ccc(N)cc1
inactive: S. cerevisiae deletion strains, locus YJR066W, strain TOR1, active compounds read low 0.909 | S. cerevisiae deletion strains, locus YKL009W, strain mrt4, active compounds read low 0.993 | S. cerevisiae deletion strains, locus YKL068W, active compounds read low 1 | S. cerevisiae deletion strains, locus YKL085W, strain MDH1 (second series), active compounds read low 1.02 | S. cerevisiae deletion strains, locus YKL085W, strain MDH1, active compounds read low 1.02 | S. cerevisiae deletion strains, locus YKL160W, strain elf1, active compounds read low 0.996 | S. cerevisiae deletion strains, locus YKL190W, strain CNB1, active compounds read low 1.01 | S. cerevisiae deletion strains, locus YKR001C, strain vps1, active compounds read low 1.01 | S. cerevisiae deletion strains, locus YKR026C, strain gcn3, active compounds read low 0.955 | S. cerevisiae deletion strains, locus YKR091W, strain srl3, active compounds read low 0.991 | S. cerevisiae deletion strains, locus YLL001W, strain dnm1, active compounds read low 0.998 | S. cerevisiae deletion strains, locus YLL026W, active compounds read low 0.991 | S. cerevisiae deletion strains, locus YLL041C, strain sdh2, active compounds read low 0.973 | S. cerevisiae deletion strains, locus YLR027C, strain aat2, active compounds read low 0.974 | S. cerevisiae deletion strains, locus YLR039C, strain RIC1, active compounds read low 1.02 | S. cerevisiae deletion strains, locus YLR058C, strain SHM2, active compounds read low 1.02 | S. cerevisiae deletion strains, locus YLR102C, strain apc9, active compounds read low 0.986 | S. cerevisiae deletion strains, locus YLR113W, strain HOG1, active compounds read low 0.967 | S. cerevisiae deletion strains, locus YLR221C, strain rsa3, active compounds read low 0.984 | S. cerevisiae deletion strains, locus YLR258W, strain gsy2, active compounds read low 0.998 | S. cerevisiae deletion strains, locus YLR262C, strain YPT6 (second series), active compounds read low 0.984 | S. cerevisiae deletion strains, locus YLR262C, strain YPT6, active compounds read low 1.03 | S. cerevisiae deletion strains, locus YLR268W, strain sec22, active compounds read low 0.996 | S. cerevisiae deletion strains, locus YLR320W, strain mms22, active compounds read low 0.992 | S. cerevisiae deletion strains, locus YLR330W, strain CHS5, active compounds read low 1.01 | S. cerevisiae deletion strains, locus YLR342W, strain FKS1 (second series), active compounds read low 1.01 | S. cerevisiae deletion strains, locus YLR342W, strain FKS1, active compounds read low 0.977 | S. cerevisiae deletion strains, locus YLR357W, strain rsc2, active compounds read low 0.986 | S. cerevisiae deletion strains, locus YLR370C, strain arc18, active compounds read low 0.981 | S. cerevisiae deletion strains, locus YLR371W, strain rom2, active compounds read low 0.993 | S. cerevisiae deletion strains, locus YLR384C, strain iki3, active compounds read low 0.995 | S. cerevisiae deletion strains, locus YLR418C, strain cdc73, active compounds read low 0.994 | S. cerevisiae deletion strains, locus YML016C, strain PPZ1, active compounds read low 1.01 | S. cerevisiae deletion strains, locus YML032C, strain rad52, active compounds read low 0.987 | S. cerevisiae deletion strains, locus YML120C, strain ndi1, active compounds read low 0.978 | S. cerevisiae deletion strains, locus YML124C, strain tub3, active compounds read low 0.992 | S. cerevisiae deletion strains, locus YMR058W, strain fet3, active compounds read low 0.984 | S. cerevisiae deletion strains, locus YMR078C, strain ctf18, active compounds read low 0.997 | S. cerevisiae deletion strains, locus YMR125W, strain sto1, active compounds read low 0.966 | S. cerevisiae deletion strains, locus YMR129W, active compounds read low 0.997 | S. cerevisiae deletion strains, locus YMR205C, strain PFK2, active compounds read low 1 | S. cerevisiae deletion strains, locus YMR223W, strain ubp8, active compounds read low 0.996 | S. cerevisiae deletion strains, locus YMR231W, strain pep5, active compounds read low 1 | S. cerevisiae deletion strains, locus YMR307W, strain GAS1, active compounds read low 1.03 | S. cerevisiae deletion strains, locus YNL067W, strain RPL9B, active compounds read low 1.03 | S. cerevisiae deletion strains, locus YNL071W, strain lat1, active compounds read low 0.986 | S. cerevisiae deletion strains, locus YNL128W, strain TEP1, active compounds read low 1.03 | S. cerevisiae deletion strains, locus YNL153C, strain GIM3, active compounds read low 1.04 | S. cerevisiae deletion strains, locus YNL183C, strain NPR1, active compounds read low 0.918 | S. cerevisiae deletion strains, locus YNL209W, strain ssb2, active compounds read low 0.993 | S. cerevisiae deletion strains, locus YNL233W, strain BNI4, active compounds read low 1.03 | S. cerevisiae deletion strains, locus YNL248C, strain rpa49, active compounds read low 0.972 | S. cerevisiae deletion strains, locus YNL250W, strain rad50, active compounds read low 0.987 | S. cerevisiae deletion strains, locus YNL271C, strain bni1, active compounds read low 0.985 | S. cerevisiae deletion strains, locus YNL298W, strain CLA4, active compounds read low 0.994 | S. cerevisiae deletion strains, locus YNL307C, strain MCK1, active compounds read low 0.987 | S. cerevisiae deletion strains, locus YNL322C, strain KRE1 (second series), active compounds read low 0.967 | S. cerevisiae deletion strains, locus YNR049C, strain mso1, active compounds read low 0.981 | S. cerevisiae deletion strains, locus YNR052C, strain pop2, active compounds read low 0.986 | S. cerevisiae deletion strains, locus YOL006C, strain TOP1, active compounds read low 1.09 | S. cerevisiae deletion strains, locus YOL012C, strain htz1 0.841 | S. cerevisiae deletion strains, locus YOL147C, strain pex11, active compounds read low 0.992 | S. cerevisiae deletion strains, locus YOR001W, strain rrp6, active compounds read low 0.986 | S. cerevisiae deletion strains, locus YOR061W, strain CKA2, active compounds read low 1.02 | S. cerevisiae deletion strains, locus YOR069W, strain VPS5, active compounds read low 1.01 | S. cerevisiae deletion strains, locus YOR070C, strain gyp1, active compounds read low 0.979 | S. cerevisiae deletion strains, locus YOR080W, strain dia2, active compounds read low 0.985 | S. cerevisiae deletion strains, locus YOR083W, strain WHI5, active compounds read low 0.979 | S. cerevisiae deletion strains, locus YOR106W, strain vam3, active compounds read low 0.976 | S. cerevisiae deletion strains, locus YOR136W, strain idh2, active compounds read low 0.986 | S. cerevisiae deletion strains, locus YOR144C, strain elg1, active compounds read low 0.99 | S. cerevisiae deletion strains, locus YOR184W, strain ser1, active compounds read low 1.02 | S. cerevisiae deletion strains, locus YOR231W, strain MKK1, active compounds read low 0.98 | S. cerevisiae deletion strains, locus YOR265W, strain rbl2, active compounds read low 0.979 | S. cerevisiae deletion strains, locus YOR270C, strain vph1, active compounds read low 0.973 | S. cerevisiae deletion strains, locus YOR290C, strain snf2, active compounds read low 0.992 | S. cerevisiae deletion strains, locus YOR316C, strain cot1, active compounds read low 0.993 | S. cerevisiae deletion strains, locus YPL051W, strain arl3, active compounds read low 0.997 | S. cerevisiae deletion strains, locus YPL055C, strain LGE1, active compounds read low 1.07 | S. cerevisiae deletion strains, locus YPL078C, strain atp4, active compounds read low 0.994 | S. cerevisiae deletion strains, locus YPL106C, strain sse1, active compounds read low 0.953 | S. cerevisiae deletion strains, locus YPL240C, strain hsp82, active compounds read low 0.991 | S. cerevisiae deletion strains, locus YPL256C, strain CLN2, active compounds read low 0.953 | S. cerevisiae deletion strains, locus YPR119W, strain clb2, active compounds read low 0.994 | S. cerevisiae deletion strains, locus YPR141C, strain kar3, active compounds read low 0.997 | S. cerevisiae deletion strains, locus YPR163C, strain tif3, active compounds read low 0.997 | S. cerevisiae deletion strains, locus YPR167C, strain met16, active compounds read low 0.993 | S. cerevisiae deletion strains, strain wtn01, active compounds read low 0.988 | S. cerevisiae strains, strain wild type, active compounds read low 1.02
